This is one part of a sample in which hits are shown more often than they occur.
NRP1-CendR mod: modulators of CendR peptide binding to NRP-1, primary screen, biochemical, fluorescence polarization, uHTS; FAM-RPARPAR peptide binding to NRP-1; inhibition, % at 25 µM; 0.85% of 360,000 active;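 active = inhibition or corrected inhibition above about 18%, plus a signal ratio from 0.5 to 1.5, limit read from the data, passing the limit was not always enough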
ERp5 inh: inhibitors of ERp5-driven insulin aggregation, primary screen, biochemical, turbidity, absorbance 650 nm, single point; Protein disulfide-isomerase A6 (Homo sapiens), Q15084; 90 min; inhibition, % at 9.99 µM; 0.05% of 350,000 active;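 active = mean replicate inhibition above about 25%, with every replicate also reaching it, limit read from the data, passing the limit was not always enough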
PglD inh: C. jejuni PglD acetyltransferase inhibitors, primary screen, biochemical, DTNB colorimetric, single point. UDP-N-acetylbacillosamine N-acetyltransferase PglD (Campylobacter jejuni). purified PglD enzyme, DTNB colorimetric CoA detection. inhibition, % at 12.5 µM. 0.098% of 360,000 active. AID 602405, 2012; in the data active = inhibition above about 16%, passing the limit was not always enough
PDI inh: inhibitors of human PDI, primary screen, biochemical, turbidity, single point, plate reader; 0.052% of 350,000 active; PDI insulin aggregation turbidity, A650, 90 min; Protein disulfide-isomerase (Homo sapiens), P07237; inhibition, % at 10 µM;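 active = mean inhibition across replicates of 30% or more, whatever share of single replicates reach that level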
ARNT-TACC3 inh: disruptors of ARNT/TACC3 protein interaction, primary screen, biochemical, AlphaScreen, single concentration; inhibition, % at 9.99 µM; AlphaScreen His-ARNT PAS-B/GST-TACC3 binding, luminescence; TACC3 fragment carries E629A point mutation; AID 623870, 2012; 0.66% of 390,000 active; Transforming acidic coiled-coil-containing protein 3 (Homo sapiens), Q9Y6A5;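 active = mean inhibition of replicates at least 50% and at least half of replicates each reaching 50%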
ALR H2O2 inh: inhibitors of human ALR sulfhydryl oxidase, primary screen, biochemical, H2O2 detection, HRP-luminol luminescence, single point. FAD-linked sulfhydryl oxidase ALR (Homo sapiens), P55789. purified ALR, DTT oxidation. inhibition, % (no concentration beside the values). 3.8% of 290,000 active. AID 485317, 2010;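 active = mean replicate inhibition above about 79%, with every replicate also reaching it, limit read from the data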
Target sequence (P55789 whole entry, looked up): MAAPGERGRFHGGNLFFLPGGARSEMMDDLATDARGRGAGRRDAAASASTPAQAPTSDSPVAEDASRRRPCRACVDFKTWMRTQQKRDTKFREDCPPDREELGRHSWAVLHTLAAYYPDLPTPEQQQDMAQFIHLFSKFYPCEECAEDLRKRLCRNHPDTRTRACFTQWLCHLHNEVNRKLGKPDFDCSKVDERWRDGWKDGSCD
A number is an active result; – = inactive; · = no result shown.

SMILES	NRP1-CendR mod	ERp5 inh	PglD inh	PDI inh	ARNT-TACC3 inh	ALR H2O2 inh
CCOC(=O)Cc1nnc(NC(=O)C(CC)Sc2nc(C)cc(=O)[nH]2)s1 (stereo unspecified)	–	–	–	–	45.5	–
COc1ccc(-c2nc(CS(=O)CC(=O)NCCN3CCCCCC3)c(C)o2)cc1OC (stereo unspecified)	–	–	–	–	–	100
CO[C@H]1CN(C)C(=O)c2cc(NC(C)=O)ccc2OC[C@H](C)N(Cc2ccncc2)C[C@H]1C	·	–	–	·	–	·
Nc1cc(S(=O)(=O)C(F)(F)F)ccc1C(=O)O	–	·	–	–	–	–
CCc1ccc2c(c1)NC(=O)C2(C)Cc1ccc(F)cc1 (stereo unspecified)	–	–	–	–	·	·
O=C(Nc1ccc(N2CCN(c3ccc(O)cc3)CC2)cc1)Oc1ccccc1	–	–	–	–	–	–
CC(=O)N1CCN(C(=S)c2ccc(Cl)cc2)CC1	–	·	·	–	–	–
COc1ccccc1CNC(=O)CSc1ccc(-c2cccs2)nn1	–	–	·	–	–	·
Cc1cc(C)nc(NN2C(=O)/C(=C/c3ccc(O)cc3)SC2=S)n1	–	–	–	–	–	99
COc1ccc(S(=O)(=O)Nc2ccc3c(c2)C(=O)N([C@H](C)CO)C[C@@H](C)[C@@H](CN(C)C(=O)c2ccncc2)OCCCC[C@@H](C)O3)cc1	·	–	–	·	–	·
Cc1ccc(NC2CCCCC2NS(=O)(=O)c2ccc(Cl)cc2)cc1 (stereo unspecified)	–	–	–	–	–	–
Cc1cccc(N2CCN(C(=O)c3ccc(CS(=O)(=O)c4ccccc4C)o3)CC2C)c1 (stereo unspecified)	–	·	–	–	–	95
CC(=O)Nc1sc(N/N=C\c2ccccc2)nc1-c1cccs1	–	–	·	–	–	–
COc1ccc(-n2c(SCC(=O)NCc3ccco3)nc3sc4c(c3c2=O)CCN(C)C4)cc1	–	–	–	–	–	98
C/C(=N/Nc1ccc([N+](=O)[O-])cc1)c1ccc(C)cc1C	–	–	·	–	–	98
CCCN1[C@@H]2c3ccc(/C=C/c4ccccc4)c(=O)n3C[C@@H]2[C@@H](CO)[C@@H]1C(=O)NCC	·	–	–	·	–	·
C[C@H]1CN([C@@H](C)CO)C(=O)Cc2cc(NS(=O)(=O)c3cn(C)cn3)ccc2O[C@@H]1CN(C)C(=O)Nc1ccccc1	·	–	–	·	–	·
COc1cccc(C(=O)Nc2ccc3c(c2)C(=O)N(C)C[C@H](OC)[C@@H](C)CN[C@H](C)CO3)c1	·	–	–	·	–	·
O=C(C1CCC1)N1C[C@@H]2[C@H](c3ccccc31)[C@@H](CO)N2C(=O)Cc1ccccn1	·	·	–	·	–	·
C[C@@H]1CN([C@@H](C)CO)C(=O)c2cc(NC(=O)CCN3CCOCC3)ccc2O[C@@H]1CN(C)CC1CC1	·	–	–	·	–	·
COc1cc(/C=N/NC(=O)CC2C(=O)NN=C2C)ccc1O (stereo unspecified)	–	–	–	–	–	·
COc1ccc(NC(=O)CSc2nnc(Cc3ccc(C)cc3)c(=O)n2N)cc1OC	–	–	–	–	–	91
CC(C)c1ccc(CNc2ccc3c(c2)ncn3C)cc1	–	–	–	–	–	78
C[C@@H]1CN([C@@H](C)CO)C(=O)c2cc(NC(=O)c3ccccc3)ccc2O[C@@H](C)CCCCO[C@@H]1CN(C)C(=O)Nc1ccccc1	·	–	–	·	–	·
COCC(=O)N(C)C[C@H]1Oc2cc(C3=CCCCC3)ccc2S(=O)(=O)N([C@@H](C)CO)C[C@H]1C	·	–	–	·	–	·
O=[N+]([O-])c1cc(/C=N/N/C(=N/c2ccccn2)c2ccccn2)ccc1O	–	–	·	–	65.9	–
COc1ccc2c3c(n(C)c2c1)[C@H](CO)N(S(C)(=O)=O)CC31CCN(CC2CCCC2)CC1	·	60	·	·	·	·
CCn1c2ccccc2c2cc(NC(=O)CSc3nnc(C4CC4)n3Cc3ccco3)ccc21	–	·	–	–	–	97.6

High-throughput results: PubChem BioAssay, several laboratories
